# IMPase cell inh: qHTS Assay for Identifying the Cell-Membrane Permeable IMPase Inhibitors | Inositol monophosphatase 1 (Rattus norvegicus), P97697 | CHO-M1 cells, IP1 accumulation, HTRF TR-FRET ratio | inhibition (IP1 accumulation), % at 46.1 µM | 120,000 tested, under 10 active | AID 901, 2007; active = well fitted curve in the direction sought with a large enough effect in the signal ratio, not every such curve was filed as active; inconclusive = small, poorly fitted or top-dose-only effect, or a change in a side signal; inactive = no such curve, though single readings can be large or run the other way; the % refers to the signal ratio;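 also: cells stimulated with carbachol in lithium chloride buffer; plate controls were DMSO basal wells for no effect and reference inhibitor wells for full effect; higher means more IMPase inhibition seen as more IP1 and lower FRET ratio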
#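 Seeded CHO-M1 cells were dosed with compound at up to 46 uM, stimulated with carbachol for 30 min, then lysed in IP-One detection reagents. Higher IP1 lowers the TR-FRET signal.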
# NPSR antag: qHTS Assay for Antagonists of the Neuropeptide S Receptor: cAMP Signal Transduction. Q6W5P4. CHO-NPSR cells, cAMP TR-FRET, antagonist mode. Potency, µM (doses to about 38.3 µM), without a hit: at the highest dose activity change, negative = inhibition, usual class: inhibitors. 220,000 compounds, 1% hits; also: potency is read from the fitted curve at half-maximal effect; % is scaled to controls: 0 for no effect and ±100 for the full control effect; nearly all actives have a fitted effect of over 50% in size
# Target sequence (Q6W5P4 whole entry, looked up): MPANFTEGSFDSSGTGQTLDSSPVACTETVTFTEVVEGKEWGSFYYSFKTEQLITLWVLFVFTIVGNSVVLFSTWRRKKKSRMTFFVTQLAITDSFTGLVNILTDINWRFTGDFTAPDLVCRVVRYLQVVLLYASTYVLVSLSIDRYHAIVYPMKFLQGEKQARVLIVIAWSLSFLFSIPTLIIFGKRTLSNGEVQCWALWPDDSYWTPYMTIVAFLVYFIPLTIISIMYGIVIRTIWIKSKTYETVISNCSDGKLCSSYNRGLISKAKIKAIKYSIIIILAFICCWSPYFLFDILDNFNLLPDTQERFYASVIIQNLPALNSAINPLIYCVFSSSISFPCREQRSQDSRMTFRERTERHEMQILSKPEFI
# HTT cytoprotect: qHTS Multiplex Assay to Identify Dual Action Probes in a Cell Model of Huntington: Cytoprotection (ATP). PC12 HTT-Q103 induced, cytoprotection, ATP luminescence, 40 h. Potency, µM (highest dose often 56.4 µM), for the others: cytoprotection (ATP increase), usual class: activators. AID 1471, 2008. 230,000 compounds, 0.14% hits; also: potency is read from the fitted curve at half-maximal effect; % of control where 0% means no effect; nearly all actives have a fitted effect of over 45% in size
#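 Compounds added alongside 100 nM tebufenozide, which induces toxic Q103 huntingtin exon 1-GFP in stable PC12 cells; surviving cells quantified by luminescent ATP measurement. Medium: phenol red-free DMEM, 5% equine and 5% calf serum.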
# PNC inhibitor: High Content Assay for Compounds that inhibit the Assembly of the Perinucleolar Compartment. activity change (PNC), negative = inhibition, % at 10 µM. AID 2417, 2010. PC3M PTB-GFP, PNC prevalence imaging, 16 h; active compounds read low. 140,000 compounds, 3.1% hits;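 active = readout at or below -70, meaning at least 70% loss of cells showing the perinucleolar compartment, a nuclear body marking cancer cells; inconclusive = readout between -30 and a set limit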;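 also: plate controls were DMSO wells for no effect and camptothecin positive control wells for full effect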
#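 Read-out is percentage of cells bearing a perinucleolar compartment, from automated 20x imaging of fixed, Hoechst-stained PC3M PTB-GFP cells. Cells were seeded 4 h, then exposed 16 h to compound (23 nl of library stock) in duplicate plates.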
# HttQ103 aggreg: qHTS Multiplex Assay to Identify Dual Action Probes in a Cell Model of Huntington: Aggregate Formation (GFP); PC12 HttQ103-GFP aggregates, Acumen cytometry, 40 h; 220,000 compounds, 1.1% hits; Potency, µM (series often up to 46.1 µM), without a hit: at the top dose activity change, negative = inhibition, hits mostly inhibitors; also: potency is read from the fitted curve at half-maximal effect; % is scaled to controls: 0 for no effect and ±100 for the full control effect; nearly all actives have a fitted effect of over 60% in size
#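 Compounds (qHTS titration) were added to PC12 cells expressing an ecdysone-driven HTT exon 1 Q103–GFP fusion after induction with 100 nM tebufenozide. Aggregate formation was measured as GFP objects in cell lysates.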
# IMPase Li inh: qHTS Assay for Identifying the Cell-Membrane Permeable IMPase Inhibitors: Potentiation with Lithium. CHO-M1 cells, IP1 TR-FRET (IP-One), carbachol + lithium. Potency, µM (top dose mostly 59.4 µM), without a hit: at the top dose activity, negative = IMPase inhibition, most hits filed as inhibitors. 210,000 compounds, 0.35% hits. AID 1457, 2008;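 also: IP1 builds up when IMPase is blocked and the TR-FRET signal falls; potency is read from the fitted curve at half-maximal effect; plate controls were basal vehicle for no effect and high inhibitor control for full effect; nearly all actives have a fitted effect of over 50% in size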
#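 CHO cells stably expressing M1 receptor (2000/well, cultured 16–30 h) treated 30 min at 37C with compound plus low lithium. Cytosolic IP1 by TR-FRET (665/620 ratio and 620 channel) after 10 min lysis; AC50 by Hill fit.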
# An asterisk follows results filed as active; u = inconclusive; x = no result shown; ! = not confirmed by another sample; [ ] = another dose, or the depositor's remark. Compounds with a hit are over-represented: about 3.4% of the library has one in this group of screens. Unless noted, calls follow the shape of the dose curve; as a rule, active = well fitted curve in the direction sought with a large enough effect; inconclusive = small, poorly fitted or top-dose-only effect, or another doubt; inactive = no such curve, though single readings can be large; an effect the other way counts as inactive or inconclusive.
SMILES,IMPase cell inh,NPSR antag,HTT cytoprotect,PNC inhibitor,HttQ103 aggreg,IMPase Li inh
COc1ccc([N+](=O)[O-])cc1NS(=O)(=O)c1ccc(Cl)c(C(=O)Nc2sc3c(c2C#N)CCCCC3)c1,x,-10%,-113%,x,u,-6%
CN(C)CCCN1c2ccccc2Sc2ccc(Cl)cc21,19,u,u,-110*!,-21%,10%
O=S(=O)(c1ccccc1)N1CCN(c2nc3ccccc3s2)CC1,0,20%[46.1 µM],17%,u,6%,11µM*
COc1cc2c(cc1OC)C1(Nc3c-2c(-c2ccccc2)nn3-c2ccccc2)C(=O)Nc2ccccc21 (stereo not drawn),8,u,-18%,-8,4%[9.22 µM],-4%[38.3 µM]
NC(=O)Nc1cccc2ccccc12,x,9%,-3%[10 µM],-105*,-8%,-2%
O=Cc1cccn1-c1ncc(Br)cn1,x,7%,0%[10 µM],x,-5%,-3%
O=C(Nc1cc(NC(=O)c2ccccc2Cl)ccc1Cl)c1ccccc1,-6,x,x,x,x,x
CCSC1=C(C#N)C2(CCCC2)C(C#N)=C(N)N1,-9,13%[46.1 µM],-27%[10 µM],-81*,-19%,8%[38.3 µM]
O=C(NCCN1CCOCC1)C1CCN(S(=O)(=O)N2CCCCC2)CC1,3,13%[46.1 µM],-1%,-5,9%,-7%[38.3 µM]
CN1\C(=C/C=C/C=C/C=[N+](C)C)C(C)(C)c2ccccc21,x,10µM*,-42%,x,10µM*,1%
CNC(=O)C1=C(C)n2c(nc3ccccc32)NC1c1ccc(OC)cc1 (stereo not drawn),x,-11%,x,-114*,-13%,-5%
COc1ccccc1C(=O)C1Nc2ccccc2-c2nnc(SC)nc2O1 (stereo not drawn),-3,-14%,16%[10 µM],-104*,23%,11%
O=C(Nc1nc2nccc(-c3ccccc3)n2n1)c1ccccc1,x,5%[7.67 µM],1%[10 µM],x,-4%[9.22 µM],x
CC(C)Cn1c(N)c(C(=O)COC(=O)c2ccc(Cl)cc2)c(=O)n(C)c1=O,x,-46%,-15%,x,-20%,11%
Cc1cccc2nc(-c3cccc(NC(=O)Cc4ccccc4)c3)cn12,x,0%,x,-109*,-5%,4%
CCNc1ncc2nc(-c3ccc(F)cc3)c(=O)n(C)c2n1,x,x,-42%,x,x,-22%
O=C(CSc1nc2c(c(C(F)(F)F)n1)CCc1ccccc1-2)NCc1ccc(F)cc1,0,-48%,6%[10 µM],-119*,-5%,1%
COc1ccc(OC)c(Nc2cc(C)nc3ccccc23)c1,-5,7%[46.1 µM],-3%[10 µM],10,-27%,6%[38.3 µM]
Cc1csc(NC(=O)CCCc2cccs2)n1,x,-14%,-50%,x,-8%,1%
N#Cc1ccc(CS(=O)(=O)c2nnnn2-c2ccccc2)cc1,x,x,u,x,x,13%
COC(=O)[C@@H](NC(=O)N1CCc2nc(-c3ccc(OC)cc3C)c3c(c2C1)CO[C@@H](c1ccccc1)C3)C(C)C,x,x,19%[10 µM],x,x,-3%
Cc1c(-c2ccc(Br)cc2)nc2ccccn12,-4,-29%[46.1 µM],26%[10 µM],-20,12%,x
N#Cc1cc(-c2cccc(Cl)c2)c[nH]c1=O,4[1.84 µM],-3%[46.1 µM],-13%[10 µM],-92*,1%,2%[38.3 µM]
CCCc1nnc(-c2cc(OC)c(OC)c(OC)c2)o1,x,5%,-1%[10 µM],-91*,19%,4%
OCC1NCC(O)C(O)C1O (stereo not drawn),x,3%[46.1 µM],x,x,x,4%
Cc1ccc(-n2nc3c([n+]2[O-])CCc2c-3no[n+]2[O-])cc1,2,-14%[46.1 µM],u,-17,13µM*,-5%[38.3 µM]
COc1ccc(/C=C2\CCc3ccccc3C2=O)cc1Cn1nc(C)cc1C,11,u,-14%,21,25µM*,46%[38.3 µM]

# Bioassay records as filed in PubChem.
